Measurements from the antibiotic and cytotoxicity screens of Wong et al. (2023).
Screen size: about 39,000 compounds; about 3,300 (8.5%) were called active. This is one part of a sample in which actives are shown more often than they occur.

System: HepG2
Assay: cytotoxicity call (relative viability < 0.9)
Settings: 10 µM

| SMILES | cytotoxicity call |
| --- | --- |
| Cc1noc(C)c1NC(=O)N(C)C[C@@H]1OCCCC[C@H](C)Oc2ccc(NS(=O)(=O)c3cccs3)cc2C(=O)N([C@@H](C)CO)C[C@H]1C | inactive |
| Cc1noc(C)c1S(=O)(=O)Nc1ccc2c(c1)CC(=O)N([C@@H](C)CO)C[C@H](C)[C@@H](CN(C)Cc1ccc(Oc3ccccc3)cc1)O2 | inactive |
| Cc1cccc(-n2cc(CN)cn2)c1 | inactive |
| C[C@H]1CCCCO[C@@H](CN(C)C(=O)Nc2ccc3c(c2)OCO3)[C@@H](C)CN([C@@H](C)CO)C(=O)c2cc(NC(=O)Nc3ccccc3)ccc2O1 | inactive |
| C[C@H]1CN([C@@H](C)CO)C(=O)Cc2cc(NC(=O)C3CCCCC3)ccc2O[C@@H]1CN(C)Cc1ccc(-c2ccccc2)cc1 | inactive |
| CC(C)CC#Cc1cnc2c(c1)C(=O)N([C@@H](C)CO)C[C@@H](C)[C@@H](CN(C)C(=O)c1ccc3c(c1)OCO3)O2 | inactive |
| COc1ccc(S(=O)(=O)N(C)C[C@@H]2OCCCC[C@H](C)Oc3ccc(NC(=O)c4ccccc4)cc3C(=O)N([C@@H](C)CO)C[C@H]2C)cc1 | active |
| COc1ccc(CN(C)C[C@H]2OCCCC[C@H](C)Oc3ccc(NC(=O)CCC(F)(F)F)cc3C(=O)N([C@H](C)CO)C[C@H]2C)cc1 | active |
| C[C@@H]1CN([C@H](C)CO)C(=O)Cc2cc(NC(=O)Nc3cccc4ccccc34)ccc2O[C@H]1CN(C)Cc1ccncc1 | inactive |
| O=C(O)[C@H]1NC(=O)[C@@H]1Cc1ccccc1 | inactive |
| C[C@@H]1CN([C@H](C)CO)C(=O)c2cc(NC(=O)C3CCCCC3)ccc2O[C@@H](C)CCCCO[C@@H]1CN(C)Cc1ccc(C(F)(F)F)cc1 | inactive |
| C[C@@H](NS(=O)(=O)C1CN(C(=O)OCc2ccccc2)C1)C(N)=O | inactive |
| C[C@@H]1CN([C@H](C)CO)C(=O)Cc2cc(NC(=O)Cn3cnnn3)ccc2O[C@@H]1CN(C)S(=O)(=O)c1cn(C)cn1 | inactive |
| Cc1ccc(S(=O)(=O)N(C)C[C@@H]2Oc3ccc(NS(=O)(=O)c4c(C)noc4C)cc3CC(=O)N([C@@H](C)CO)C[C@H]2C)cc1 | inactive |
| COC(=O)CCCCCCC(=O)Nc1ccc(NC(=O)CCCC[P+](c2ccccc2)(c2ccccc2)c2ccccc2)cc1 | inactive |
| Cc1ccc(S(=O)(=O)N(C)C[C@@H]2OCCCC[C@H](C)Oc3ccc(NC(=O)c4ccccc4)cc3C(=O)N([C@H](C)CO)C[C@H]2C)cc1 | active |
| COc1ccc(-c2ccccn2)cc1 | inactive |
| Cc1noc(C)c1NC(=O)Nc1ccc2c(c1)C(=O)N([C@H](C)CO)C[C@@H](C)[C@H](CN(C)Cc1ccc(C(F)(F)F)cc1)OCCCC[C@@H](C)O2 | inactive |
| COc1ccc(S(=O)(=O)Nc2ccc3c(c2)C(=O)N([C@@H](C)CO)C[C@@H](C)[C@H](CN(C)Cc2ccc(Cl)c(Cl)c2)O3)cc1 | active |
| O=C(C[C@@H]1CC[C@H]2[C@@H](COC[C@@H](O)CN2C(=O)c2ccccc2)O1)NCCCN1CCOCC1 | inactive |
| Cc1cc(C(=O)Nc2cccc3c2O[C@H](CN(C)Cc2ccccc2)[C@H](C)CN([C@@H](C)CO)C3=O)n(C)n1 | inactive |
| C[C@H]1CCCCO[C@@H](CN(C)S(=O)(=O)c2ccc(F)cc2)[C@@H](C)CN([C@@H](C)CO)C(=O)c2cc(NC(=O)Nc3cccc4ccccc34)ccc2O1 | inactive |

| SMILES | cytotoxicity call |
| --- | --- |
| C[C@H]1CN([C@@H](C)CO)C(=O)c2cccc(NC(=O)c3ccc(-c4nccs4)cc3)c2O[C@@H]1CN(C)Cc1ccc(-c2ccccc2)cc1 | inactive |
| C[C@@H]1CN([C@@H](C)CO)C(=O)c2cc(NC(=O)NC3CCCCC3)ccc2O[C@@H](C)CCCCO[C@H]1CN(C)C(=O)Nc1ccc2c(c1)OCO2 | active |
| O=C(NC1CC1)c1n[nH]c(=O)c2ccccc12 | inactive |
| C[C@@H]1CCCCO[C@H](CN(C)Cc2ccc(C(F)(F)F)cc2)[C@H](C)CN([C@@H](C)CO)C(=O)c2cc(NC(=O)CCCN(C)C)ccc2O1 | active |
| COc1ccc(NC(=O)Nc2ccc3c(c2)C(=O)N([C@@H](C)CO)C[C@H](C)[C@H](CN(C)S(=O)(=O)c2cccs2)OCCCC[C@H](C)O3)cc1 | inactive |
| Cc1ccc(S(=O)(=O)Nc2ccc3c(c2)C(=O)N([C@@H](C)CO)C[C@@H](C)[C@H](CN(C)C(=O)c2ccccc2)OCCCC[C@H](C)O3)cc1 | inactive |
| C[C@@H]1CN([C@@H](C)CO)S(=O)(=O)c2ccc(-c3cncnc3)cc2O[C@@H]1CN(C)C(=O)NC1CCCC1 | inactive |
| O=C(Cn1cc(COc2ccc(-n3cccc3)cc2)nn1)NS(=O)(=O)c1ccccc1C(F)(F)F | inactive |
| C[C@@H]1CN([C@@H](C)CO)C(=O)c2cccc(NC(=O)C3CCOCC3)c2O[C@@H]1CN(C)S(=O)(=O)c1ccccc1 | inactive |
| CN(C)CC#Cc1ccc([C@@H]2[C@@H](CO)N3C(=O)CN(C(=O)c4cccnc4)C[C@@H]23)cc1 | inactive |
| Cc1cn(CCN2CCN(c3ccccc3-c3cc(C#N)cc(C(=O)NCCCN4CCCC4)c3)CC2)c2ccccc12 | active |
| C[C@@H]1CN([C@@H](C)CO)C(=O)Cc2cc(NC(=O)C3CC3)ccc2O[C@@H]1CN(C)C(=O)Nc1ccccc1 | inactive |
| CN1CCN(C(=O)C[C@H]2CC[C@H]3[C@@H](COC[C@H](O)CN3C(=O)C3CC3)O2)CC1 | inactive |
| O=C1OCC=C[C@H]2O[C@@]34C=CCN(c5ccc(Cl)cc5)C(=O)[C@H]3N(CCCCCCO)C(=O)[C@@H]4[C@@H]12 | inactive |
| C[C@H](CO)N1C[C@H](C)[C@H](CN(C)S(=O)(=O)c2cccs2)OCCCC[C@H](C)Oc2ccc(NC(=O)C3CCCCC3)cc2C1=O | inactive |
| C[C@H](CO)N1C[C@H](C)[C@@H](CN(C)Cc2ccc(C(=O)Nc3ccccc3N)cc2)Oc2ccc(NC(=O)Nc3ccc(F)cc3)cc2C1=O | inactive |
| CCOC(=O)COc1ccc2c(=O)cc(-c3ccccc3)oc2c1 | active |
| C[C@@H]1CCCCO[C@@H](CN(C)C(=O)CCC(F)(F)F)[C@H](C)CN([C@H](C)CO)C(=O)c2cc(NC(=O)NC3CCCCC3)ccc2O1 | inactive |
| COc1ccc(S(=O)(=O)N(C)C[C@@H]2Oc3c(NS(=O)(=O)c4ccccc4)cccc3C(=O)N([C@H](C)CO)C[C@H]2C)cc1 | inactive |
| Cc1ccc(S(=O)(=O)N(C)C[C@@H]2Oc3cc(C#Cc4ccccc4)ccc3S(=O)(=O)N([C@@H](C)CO)C[C@@H]2C)cc1 | inactive |
| Cc1noc(C)c1S(=O)(=O)Nc1ccc2c(c1)C(=O)N([C@H](C)CO)C[C@H](C)[C@@H](CN(C)S(=O)(=O)c1c(C)noc1C)O2 | inactive |
| Cc1ccc(S(=O)(=O)N[C@H](C(=O)NCCn2cc(CCC(=O)NO)nn2)C(C)C)cc1 | inactive |
